AmpC detergent – blocks E. coli AmpC beta-lactamase in detergent assay; AmpC hydrolysis of nitrocefin, absorbance 480 nm, 0.01% Triton; AID 485294; 370,000 tested, 0.041% active; Potency, µM (highest dose often 114 µM), without a hit: top-dose activity change, negative = inhibition, usual class: inhibitors;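 also: 0% = no-compound wells and -100% = no-enzyme wells; nearly all actives have a fitted effect of over 25% in size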
Target sequence (P00811 whole entry, looked up): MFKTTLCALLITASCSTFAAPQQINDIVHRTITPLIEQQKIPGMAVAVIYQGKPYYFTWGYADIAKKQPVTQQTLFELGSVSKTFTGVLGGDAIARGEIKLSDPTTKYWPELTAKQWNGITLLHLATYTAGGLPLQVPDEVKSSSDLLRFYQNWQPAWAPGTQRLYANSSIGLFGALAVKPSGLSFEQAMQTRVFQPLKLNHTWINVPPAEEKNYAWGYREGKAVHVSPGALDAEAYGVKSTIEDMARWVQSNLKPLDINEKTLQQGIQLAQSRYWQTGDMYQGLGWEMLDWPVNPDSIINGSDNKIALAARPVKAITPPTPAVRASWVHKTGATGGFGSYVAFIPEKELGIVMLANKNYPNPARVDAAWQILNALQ
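AmpC (5.3 nM in the dispensed reagent) in 20 mM phosphate pH 7.0 with 0.01% (detergent screen) or 0.0001% Triton X-100 was preincubated with compounds for 15 min at room temperature. Nitrocefin was then added from an 800 uM solution, and hydrolysis was followed at 480 nm.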
Sm TGR inh – blocks Schistosoma mansoni thioredoxin glutathione reductase; Q962Y6; purified TGR, DTNB reduction, TNB absorbance 405 nm; Potency, µM (top dose mostly 114 µM), for the others: at the highest dose activity change, negative = inhibition, actives largely listed as inhibitors; 360,000 tested, 3% active; AID 485364; also: nearly all actives have a fitted effect of over 60% in size
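First, TGR (20 nM dispensed) and NADPH were mixed with compound. Second, a 15 min room-temperature incubation followed. Third, further NADPH and then DTNB were added to start the reaction. Finally, TNB absorbance was monitored kinetically.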
AmpC inh no detg – inhibitors of E. coli AmpC beta-lactamase without detergent; P00811; AmpC nitrocefin hydrolysis, absorbance 480 nm, 0.0001% Triton; Potency, µM (top dose mostly 57.1 µM), for the others: at the top dose activity change, negative = inhibition, actives largely listed as inhibitors; 330,000 tested, 0.52% active; AID 485341;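 also: plate controls were no compound for no effect and no enzyme for full effect; nearly all actives have a fitted effect of over 20% in size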
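AmpC (5.3 nM in the dispensed reagent) in 20 mM phosphate pH 7.0 with 0.01% (detergent screen) or 0.0001% Triton X-100 was preincubated with compounds for 15 min at room temperature. Nitrocefin was then added from an 800 uM solution, and hydrolysis was followed at 480 nm.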
* = called active by the depositor; ? = inconclusive; nt = not tested or not shown; ! = not confirmed by another sample. An excerpt weighted towards active compounds, which were near 3.3% of everything screened. Calls follow the shape of the dose curve; as a rule, active = well fitted curve in the direction sought with a large enough effect; inconclusive = small, poorly fitted or top-dose-only effect, or another doubt; inactive = no such curve, though single readings can be large; an effect the other way counts as inactive or inconclusive. Unless noted, % is scaled to controls: 0 for no effect and ±100 for the full control effect; potency is read from the fitted curve at half-maximal effect.

SMILES	AmpC detergent	Sm TGR inh	AmpC inh no detg
Cc1ccc(S(=O)(=O)NCCC(=O)Oc2ccc3ccc(=O)oc3c2)cc1	2.9%	15.8µM*	-26.2%
CN(CC(=O)NCc1ccco1)S(=O)(=O)c1ccc2c(c1)n(C)c(=O)c(=O)n2C	?	39.8µM*	-19.1%
Cc1ccc(S(=O)(=O)Cc2nc(-c3ccc(C(=O)NCc4ccccc4F)cc3)oc2C)cc1	-1.9%	7.94µM*	nt
CC(C)(C)C(O)CN1CCCC1 (configuration not stated)	-11.1%	-6.1%	-30.3%
Cc1ccc(S(=O)(=O)c2nc(S(C)(=O)=O)sc2N2CCCCCC2)cc1	-2.5%	0.6%	17.8%
O=C(CS(=O)(=O)c1ccc(F)cc1)Nc1nccs1	?	1.1%	31.6µM*
CSCc1c(C(=O)NCCc2ccccn2)oc2ccccc12	-0.9%	-6.9%	12.2%
O=C(NC(=S)NNS(=O)(=O)c1ccccc1)c1ccc([N+](=O)[O-])cc1	-3.0%	20µM*	-18.6%
O=C(CN1CCC(n2nnc3cc(F)ccc32)CC1)NCc1ccco1	-2.4%	44.7µM*	-2.5%
CC1=C(C(=O)OCc2ccccc2)C(c2ccsc2)C(C#N)=C(N)O1 (configuration not stated)	-6.0%	-22.4%	-26.7%
O=C(c1ccc2c(c1)OCO2)C1CCCN(Cc2c(F)ccc(F)c2F)C1 (configuration not stated)	-3.4%	-6.5%	4.4%
CCSc1nnc2ccc(-c3ccc(C)cc3)nn12	7.8%	-0.3%	108.1%
COc1cccc(CNC(=O)CC(c2ccc(C)cc2)N2Cc3ccccc3C2=O)c1 (configuration not stated)	6.0%	-0.3%	nt
CCC1CCCCN1Cc1ccc(CNS(=O)(=O)c2ccc3c(c2)oc(=O)n3C)o1 (configuration not stated)	-5.6%	79.4µM*	-16.7%
CCOC(=O)COn1c(=O)c(-c2ccco2)[n+]([O-])c2ccccc21	6.4%	0.0%	-23.3%
Cc1c(C(=O)OCC(C)C)[nH]c2c1C(=O)CC(c1ccco1)C2 (configuration not stated)	-8.6%	?	-22.4%
O=C(CN1C(=O)CN=C(c2ccccc2)c2ccccc21)NCc1ccco1	2.5%	39.8µM*	14.0%
CS(=O)(=O)N(CC(=O)N/N=C/c1ccco1)c1ccccc1Br	-4.9%	-7.5%	-25.5%
CCOc1ccc(NC(=O)c2ccc3c(c2)CCN3S(=O)(=O)CC)cc1	-13.1%	-0.6%	nt
COC(=O)C1=C(O)/C(=C\c2ccc(CNS(=O)(=O)c3ccccc3)o2)N=C1C	-12.5%	39.8µM*	-38.1%
O=C(Nc1ccc(Br)cc1)c1ccccc1CC[N+](=O)[O-]	2.2%	-6.4%	?
COc1ccc(-n2c(/C=C/c3cccc(C(F)(F)F)c3)nc3ccccc3c2=O)cc1Cl	0.3%	3.8%	nt
Cc1ccc(CNC(=O)COC(=O)CCCOc2ccc(Cl)cc2Cl)cc1	-10.8%	-13.0%	10.7%
CNS(=O)(=O)c1cc(Nc2ncnc3sccc23)ccc1C	-11.1%	1.8%	-45.9%
CC1CN(C(=O)/C=C/c2ccc([N+](=O)[O-])s2)CC(C)O1 (configuration not stated)	?	20µM*	-40.2%
SMILES	AmpC detergent	Sm TGR inh	AmpC inh no detg
O=C(O)CCN1C(=O)c2ccc(Oc3ccc([N+](=O)[O-])cc3)cc2C1=O	?	9.6%	34.9%
COc1ccccc1-n1nc(-c2ccccc2)c2cnc3cc(C(F)(F)F)ccc3c21	-0.3%	-2.7%	nt
CCn1cnc2c1c(=O)n(CC(=O)OC)c(=O)n2Cc1ccccc1	2.1%	-1.1%	-1.5%
CCNC(=S)N1CCn2c(nc3ccccc32)C1	-2.1%	-16.4%	-3.0%
Cc1[nH]nc(SCC(=O)NC2CCCC2)c1[N+](=O)[O-]	0.9%	1.4%	-5.3%
O=C(/C=C/c1ccc2c(c1)OCO2)NCc1ccco1	?	39.8µM*	-6.5%
NS(=O)(=O)c1cccc(NC(=O)CSc2nc3nc(-c4cccs4)cc(C(F)(F)F)c3c(=O)[nH]2)c1	-1.9%	-16.9%	15.8µM*
CN(CC(=O)NCc1ccco1)S(=O)(=O)c1cccc2cccnc12	?	20µM*	-16.9%
COC(=O)c1cc(NCc2ccc3c(c2)OCO3)ccc1N1CCOCC1	?	50.1µM*	-12.1%
COc1ccccc1Oc1nc2c(C)cccn2c(=O)c1/C=C(\C#N)c1nc2ccccc2[nH]1	23.2%	-12.9%	nt
CCOc1ccc(CCNC(=O)CSc2nc3ccccc3nc2Cc2ccc(C)cc2)cc1OCC	?	-5.9%	nt
N=c1c2c(-c3ccccc3)c(-c3ccccc3)n(Cc3ccco3)c2ncn1CCO	-4.4%	?	48.4%
COC(=O)c1ccc(N2C(=O)CC(SCCN)C2=O)cc1 (configuration not stated)	?	?	0.5%
Cc1ccc2c(C(=O)CCl)c(C)[nH]c2c1	-9.1%	1.41µM*	-17.9%
CN(C)CCCNc1cc(N2CCN(C3CCCCC3)CC2)c2noc3c2c1C(=O)c1ccccc1-3	14.8%	-0.8%	nt
O/N=C/c1ccccc1Oc1ccc(Cl)cc1	-6.4%	11.9%	-32.6%
CC(=O)N=Cc1c(C)c(C#N)c(=O)n(C)c1O	-3.5%	-20.8%	-12.4%
CCCOc1ccc(N2C(=O)CC(N3CCOCC3)C2=O)cc1 (configuration not stated)	?	-18.0%	-16.3%
COc1ccc2oc(=O)c(/C(C)=N/Nc3ccccc3)cc2c1	4.8%	44.7µM*	-36.8%
CCOC(=O)C1=C(c2ccccc2)OC(N)=C(C#N)C1c1ccc(Cl)s1 (configuration not stated)	7.1%	?	-23.3%
Cn1c(-c2ccccc2)cnc1SCC(=O)NCc1ccco1	?	39.8µM*	-14.3%
COc1ccccc1S(=O)(=O)NCc1ccc(C(=O)NC2CCC(O)CC2)cc1 (configuration not stated)	-5.9%	?	-15.5%
CCOC(=O)CC1C(=O)NCCN1C(=O)c1cc2c(=O)n3cccc(C)c3nc2s1 (configuration not stated)	-5.9%	35.5µM*	-2.5%
c1ccc(-c2nc(CSc3n[nH]c(-c4cccs4)n3)cs2)cc1	1.6%	-0.1%	-41.5%
Cc1c(C(=O)N2CCC2)oc2ccc(Cl)cc12	nt	nt	9.6%
SMILES	AmpC detergent	Sm TGR inh	AmpC inh no detg
CCCn1c(=O)c2sccc2n2c(CCCC(=O)NCCc3ccc(Cl)cc3)nnc12	-7.2%	-0.7%	nt
Cc1cc(C)cc(NC(=O)c2ccccc2CC[N+](=O)[O-])c1	-0.6%	39.8µM*	?
O=C1CSC(=Nc2cccc(Cl)c2Cl)N1	3.3%	-3.9%	-30.8%
CCC(Cn1nnc2ccccc2c1=O)NC(=O)Nc1cccc(Cl)c1 (configuration not stated)	3.3%	-5.7%	nt
CCOC(=O)c1c(C)[nH]c(C)c1S(=O)(=O)N1CCCC(C(=O)Nc2cccc(CC)c2)C1 (configuration not stated)	0.9%	3.0%	nt
CCOC(=O)Cc1ccc(NC(=O)N2CC(CC)Oc3ccccc32)cc1 (configuration not stated)	19.7%	-4.5%	nt
O=C(/C=C/c1c(Cl)cccc1Cl)NCc1ccco1	-15.3%	-7.8%	-17.0%
C=CCc1ccc(OCc2ccc(C(=O)Nc3ccc(NC(C)=O)cc3)o2)c(OC)c1	0.8%	44.7µM*!	101.3%
Cc1oc(-c2ccccc2Cl)nc1CS(=O)CC(=O)NCCc1ccccc1 (configuration not stated)	1.8%	0.0%	71.1%

Compound activity deposited in PubChem BioAssay by National Center for Advancing Translational Sciences (NCATS).
